The test system of this test is MILI (PIWIL2) piRISC loaded with L1MC piRNA (26 nt). Kind of test: pre-steady-state target cleavage rate (min^-1); guide: L1MC piRNA 5'p-UAACUAAAUACUAUGCAAGCUGUAGG; MIWI and MILI are mouse PIWI proteins and EfPiwi is from a freshwater sponge; tags in brackets are library labels; higher = faster piRNA-guided slicing of the target. Put shortly: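 A transcribed, DNA-blocked target RNA library […] was incubated at 33 °C for 0–8 or 0–960 min with 1 nM active affinity-purified piRISC carrying one synthetic guide, in HEPES–potassium acetate buffer with or without 500 nM GTSF1 partner protein. Uncleaved targets were then sequenced and normalised to depth and to weakly complementary targets. Data from three trials were pooled, with k3 capped at 0.0001 min^-1, and a burst-and-steady-state fit yielded the pre-steady-state cleavage rate.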

The mark [1] stands for this setting: auxiliary factor: 500 nM mouse GTSF1.
Setting [2] is: auxiliary factor: none (no GTSF1).

± gives the standard deviation. Where only a bound is given, the exact number is not on record here.
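Also: 1 nM active piRISC with 0.1 nM target library at 33 °C single turnover.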

With UCCUGGAUGUCGAACGUAUCUAUAAUGUUA, under setting [1], the “pre-steady-state target cleavage rate” value was less than 0.0001. As for UCCUGGUAGAGCUUGCAUAGAAUUUAGUUA, the “pre-steady-state target cleavage rate” value under setting [1] is 0.0311 ± 0.0054. Turning to UCCUCCUACAGCAUGCAUAGUAUUUUCAAA, under setting [1], the “pre-steady-state target cleavage rate” value was 0.138 ± 0.03. In the case of UCCUGGAUCAGCUUGCAUAGUUAUUAGUAA, the “pre-steady-state target cleavage rate” value under setting [1] is 0.00826 ± 0.0047. Consider UCCUGGAUCAGCUUGCAUAGCUAUUUAGUUA, for which, under setting [1], the “pre-steady-state target cleavage rate” value is 0.00402 ± 0.004.

As for UCCUGCUACUCGUUGCAUAGUAUUUAGAAA, the “pre-steady-state target cleavage rate” value under setting [1] worked out at 0.179 ± 0.032. UCCUGGAUGUCGAUGCAUAGUAUUCUAGUUA: the “pre-steady-state target cleavage rate” value under setting [1] was found to be 0.115 ± 0.023. As to UCCUGGAUGUCCUUGCAUACUAUUAAGUUA, the “pre-steady-state target cleavage rate” value under setting [1] was determined as 0.0099 ± 0.0049.

As for UCCUGGUACAGCUUGCAUAGUAUUUCGUUA, the “pre-steady-state target cleavage rate” value under setting [1] amounted to 0.114 ± 0.037. In the case of UCCUGGAUGUCGAAGCAUAGUAUAUUGUUA, the “pre-steady-state target cleavage rate” value under setting [1] was found to be 0.00971 ± 0.0047.

For the sequence UCCUGGAUGUGCUUGCAUAGUAUUAGUUA, the “pre-steady-state target cleavage rate” value under setting [1] came out at 0.0236 ± 0.0068. On to UCCUGGAACACGAUGCAUAGUAUUUUCAAA, for which the “pre-steady-state target cleavage rate” value under setting [1] is 0.0494 ± 0.017. Consider UCCUGGUAGAGCUUCCAUAGUAUUUAGUUA, for which the “pre-steady-state target cleavage rate” value under setting [1] came to 0.0967 ± 0.033.

Regarding UCCUGGUACAGCUUGCAUAGAUUUUAGUAA, the “pre-steady-state target cleavage rate” value under setting [1] worked out at 0.0172 ± 0.008. For the sequence UCCUGGAUGUCGAACCAUAGAAAUUAGUUA, the “pre-steady-state target cleavage rate” value under setting [1] was less than 0.0001. Regarding UCCUGGAUGUCGUUGCAUAGUAUUCAGUUA, the “pre-steady-state target cleavage rate” value under setting [1] is 0.0553 ± 0.018. Regarding UCCUGGAUGUCCAUGCUUAGUAUUUAGUUA, the “pre-steady-state target cleavage rate” value under setting [1] was determined as 0.0223 ± 0.0087. For UCCUGGAACAGCUUGGUAAGUAUUUAGAAA, the “pre-steady-state target cleavage rate” value under setting [1] was 0.0429 ± 0.015. With UCCUGGAUCAGCUUGGAUACUAUUUAGUUA, under setting [1], the “pre-steady-state target cleavage rate” value came to 0.0383 ± 0.01. UCCUGGAUGUCGAACGUUAGUAUUUAGUUA: the “pre-steady-state target cleavage rate” value under setting [1] was less than 0.0001. With UCCUGGAUGUCGUUGCAUAGGUAUUUAGUUA, the “pre-steady-state target cleavage rate” value under setting [2] was found to be 0.00509 ± 0.0029. With UCCUGGUUGUGCUUGCAUAGUAUUUACAAA, under setting [1], the “pre-steady-state target cleavage rate” value was 0.00786 ± 0.0048. UCCUGGAUCAGCUUGCAUAGUUUUUACUUA: under setting [1], the “pre-steady-state target cleavage rate” value is 0.00933 ± 0.0038. With UCCUGGAACAGCUUGCAUAGAAUAUAGUUA, under setting [1], the “pre-steady-state target cleavage rate” value is 0.0426 ± 0.011. On the same count and under the same terms, to UCCUGGAUGUCGUUCCAUAGUAUUUAGUUA belongs 0.00992 ± 0.0041; to UCCUGGAUGUGCUUGCAUAGUAUAUAGUUA, 0.083 ± 0.014. For UCCUGGUACAGCUUGCAUAGAAUAUAGUUA, under setting [1], the “pre-steady-state target cleavage rate” value was 0.102 ± 0.028. Consider UCCUGGAACAGCUUGCUUAGUAUUUAGAAA, for which, under setting [1], the “pre-steady-state target cleavage rate” value was 0.142 ± 0.029. On to UCCUGGAUGUCGAACGUAUCUAUAAAGUUA, for which the “pre-steady-state target cleavage rate” value under setting [2] is less than 0.0001. As for UCCUGCUACACGUUGCAUAGUAUUUUCAAA, the “pre-steady-state target cleavage rate” value under setting [1] turned out to be 0.00757 ± 0.0052. On to UCCUGGAUGUCGAACGUUAGUAUUAACUUA, for which the “pre-steady-state target cleavage rate” value under setting [2] was less than 0.0001. Regarding UCCUGCUACAGCUUGCAUAGUAUUUACAAA, under setting [1], the “pre-steady-state target cleavage rate” value came to 0.153 ± 0.039. With UCCUGGAUGUCGAACGUUACUUUUUAGUUA, the “pre-steady-state target cleavage rate” value under setting [2] is less than 0.0001. As for UCCUGGAUGUCGAAGCAUAGUACUUAGUUA, the “pre-steady-state target cleavage rate” value under setting [1] was 0.00746 ± 0.0031. Turning to UCCUGGUACAGCUUGCAUUAGUAUUUAGUUA, the “pre-steady-state target cleavage rate” value under setting [1] is 0.017 ± 0.0074. As to UCCUGGAACAGCUAGCAUAGAAUUUAGUUA, the “pre-steady-state target cleavage rate” value under setting [1] was 0.0486 ± 0.0073. For UCCUGGAUGUGCUUGGAAAGUAUUUAGUUA, the “pre-steady-state target cleavage rate” value by setting is: under setting [1], 0.0377 ± 0.0067; under setting [2], 0.00729 ± 0.002. With UCCUCCUACAUGCUUGCAUAGUAUUUAGUUA, the “pre-steady-state target cleavage rate” value by setting is: under setting [1], 0.149 ± 0.018; under setting [2], 0.0058 ± 0.002. Consider UCCUGGAUGUCGAACGAUUCAAUUUAGUUA, for which the “pre-steady-state target cleavage rate” value under setting [2] is less than 0.0001.

On to UCCUGGAUGUCGUUGCAUAGUAGUUAGUUA, for which the “pre-steady-state target cleavage rate” value runs as follows: under setting [1], 0.013 ± 0.0052; under setting [2], 0.00511 ± 0.0031. Turning to UCCUGGAUCGGCUUGCAUAGUAUUUAGUUA, the “pre-steady-state target cleavage rate” value runs as follows: under setting [1], 0.261 ± 0.016; under setting [2], 0.0131 ± 0.0022. As to UCCUGGAUCAGCUUGCAUAGAUAUUUAGUUA, the “pre-steady-state target cleavage rate” value by setting is: under setting [1], 0.0135 ± 0.004; under setting [2], 0.00307 ± 0.0026. With UCCUGGAACAGCUUGCAUUCUAUUUAGUUA, the “pre-steady-state target cleavage rate” value under setting [1] worked out at 0.0609 ± 0.014.

As to UCCUGGAUGUCGAACCAAAGUAUUUUGUUA, the “pre-steady-state target cleavage rate” value runs as follows: under setting [1], less than 0.0001; under setting [2], less than 0.0001. For UCCUGGAACAGCUUGCAUAGUAUUGAGUUA, the “pre-steady-state target cleavage rate” value under setting [1] was 0.172 ± 0.029. As to UCCUGGAUGAGCUUGCAAAGUAUAUAGUUA, the “pre-steady-state target cleavage rate” value came out at 0.148 ± 0.02 under setting [1] and 0.00576 ± 0.0029 under setting [2].

As to UCCUGCUACAGCUUGCAAUGUAUUUAGUUA, the “pre-steady-state target cleavage rate” value by setting is: under setting [1], 0.0986 ± 0.014; under setting [2], 0.00809 ± 0.002. For the sequence UCCUGGUACAGCUUGCAUAGUAUUUAAUUA, the “pre-steady-state target cleavage rate” value by setting is: under setting [1], 0.0793 ± 0.022; under setting [2], 0.00528 ± 0.0035.

Turning to UCCUGGAUGUGCUUGCAUAGUUAUUUAGUUA, the “pre-steady-state target cleavage rate” value is, setting by setting: under setting [1], 0.0061 ± 0.0048; under setting [2], 0.00419 ± 0.0033.

As for UCCUGGAUGUCCUUGCAAUGUAUUUAGUUA, the “pre-steady-state target cleavage rate” value is 0.0105 ± 0.0042 under setting [1] and 0.00626 ± 0.0014 under setting [2].

Consider UCCUGGAUGUCGAAGCAUAGUAUUUAGGUA, for which the “pre-steady-state target cleavage rate” value under setting [1] is 0.00926 ± 0.0047.

UCCUGGAUGUGCUAGCAUAGUUUUUAGUUA: the “pre-steady-state target cleavage rate” value is 0.0108 ± 0.0046 under setting [1] and 0.00466 ± 0.0027 under setting [2]. Consider UCCUGGAACAGCUUGCAUUGUAUUUUGUUA, for which the “pre-steady-state target cleavage rate” value under setting [1] stood at 0.102 ± 0.013. Regarding UCCUGCUACAGCUAGCAUAGUAUUUAGUUA, the “pre-steady-state target cleavage rate” value is, setting by setting: under setting [1], 0.354 ± 0.027; under setting [2], 0.00624 ± 0.0029. For the sequence UCCUGGAUGUGCUUCGUUAGUAUUUAGUUA, the “pre-steady-state target cleavage rate” value under setting [1] is 0.00476 ± 0.0034. On to UCCUGGAUGUCGUUGCAUAGUAUAUUAGUUA, for which the “pre-steady-state target cleavage rate” value was 0.121 ± 0.023 under setting [1] and 0.00754 ± 0.0028 under setting [2].

In the case of UCCUGGAUGAGCUUGCAUAGUUAUUUAGUUA, the “pre-steady-state target cleavage rate” value was found to be 0.0115 ± 0.0045 under setting [1] and 0.00489 ± 0.0022 under setting [2].

Turning to UCCUGGUACAGCUUGCUUUGUAUUUAGUUA, the “pre-steady-state target cleavage rate” value by setting is: under setting [1], 0.123 ± 0.017; under setting [2], 0.0068 ± 0.0025. For UCCUGGAUGUCGAUGCAUAGUAGUUAGUUA, the “pre-steady-state target cleavage rate” value reads like this: under setting [1], 0.0193 ± 0.005; under setting [2], 0.00415 ± 0.0021. On to UCCUGGAUGUGCUUGGAUUGUAUUUAGUUA, for which the “pre-steady-state target cleavage rate” value under setting [1] amounted to 0.00469 ± 0.0044. As to UCCUGGAUGUCGUUGGCAUAGUAUUUAGUUA, the “pre-steady-state target cleavage rate” value reads like this: under setting [1], 0.0621 ± 0.015; under setting [2], 0.0049 ± 0.003. In the case of UCCUGGUACAGCAACCAUAGUAUUUAGUAA, the “pre-steady-state target cleavage rate” value under setting [1] stood at 0.313 ± 0.064 and the “pre-steady-state target cleavage rate” value under setting [2] was found to be 0.00382 ± 0.0021. In the case of UCCUGGAUGUCGUUGCAUAGUAAUUUAGUUA, the “pre-steady-state target cleavage rate” value is, setting by setting: under setting [1], 0.0127 ± 0.0059; under setting [2], 0.00447 ± 0.0029. With UCCUGGAUGUCCUUGCAUCGUAUUUAGUUA, the “pre-steady-state target cleavage rate” value runs as follows: under setting [1], 0.0423 ± 0.015; under setting [2], 0.00482 ± 0.0021. The matching figures for UCCUGGAUGUGCUACCAUAGUAUUUAGUUA: 0.0577 ± 0.0094 and 0.0039 ± 0.0022. In the case of UCCUCCAACAGCUUGCAAAGUAUUUAGUUA, the “pre-steady-state target cleavage rate” value runs as follows: under setting [1], 0.155 ± 0.01; under setting [2], 0.00656 ± 0.0019. As to UCCUCCUACAGCUUGCAAUCUAUUUUCAAA, the “pre-steady-state target cleavage rate” value under setting [1] amounted to 0.0216 ± 0.0095. On to UCCUGGAUCAGCUAGCAUAGUUUUUAGUUA, for which the “pre-steady-state target cleavage rate” value is, setting by setting: under setting [1], 0.0366 ± 0.0073; under setting [2], 0.00382 ± 0.0025.

Take UCCUGGAUGUGCUUGCAUUGUUUUUAGUUA: the “pre-steady-state target cleavage rate” value was 0.00733 ± 0.005 under setting [1] and 0.00335 ± 0.0032 under setting [2]. Take UCCUCCUACUGCUUGCUUAGUAUUUAGUUA: the “pre-steady-state target cleavage rate” value by setting is: under setting [1], 0.234 ± 0.015; under setting [2], 0.00718 ± 0.0021.

The values are drawn from the supplement of paper PMC10338343.
